Assay results published in the supplement of paper PMC10681739.

The sequences below were run against RUNX1 (UniProt Q01196) (assay: RUNX1 binding intensity (PBM fluorescence) in presence of ETS1, normalised to RUNX1-only experiment (arbitrary fluorescence units); higher = stronger binding). Details: RUNX1 concentration 2 nM; ETS1 concentration 25 nM.
Description: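 Cooperative gcPBM on 36-bp genomic probes with neighbouring ETS1 and RUNX1 sites. Recombinant human RUNX1 (2 nM) was incubated alone or with ETS1 (25 nM) and detected with anti-RUNX1 antibody plus Alexa488 secondary. Values are medians over 4 replicate spots; the RUNX1+ETS1 data were normalised to the RUNX1-only data. The probes sit in constant array flanks that are not printed.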
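Also: Full-length recombinant human ETS1 or RUNX1 bound to double-stranded 36-bp genomic probes on microarrays, detected by protein-specific primary antibody and Alexa488 secondary, spot fluorescence as median of four replicate spots.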

Sequence of RUNX1 (Q01196 whole entry): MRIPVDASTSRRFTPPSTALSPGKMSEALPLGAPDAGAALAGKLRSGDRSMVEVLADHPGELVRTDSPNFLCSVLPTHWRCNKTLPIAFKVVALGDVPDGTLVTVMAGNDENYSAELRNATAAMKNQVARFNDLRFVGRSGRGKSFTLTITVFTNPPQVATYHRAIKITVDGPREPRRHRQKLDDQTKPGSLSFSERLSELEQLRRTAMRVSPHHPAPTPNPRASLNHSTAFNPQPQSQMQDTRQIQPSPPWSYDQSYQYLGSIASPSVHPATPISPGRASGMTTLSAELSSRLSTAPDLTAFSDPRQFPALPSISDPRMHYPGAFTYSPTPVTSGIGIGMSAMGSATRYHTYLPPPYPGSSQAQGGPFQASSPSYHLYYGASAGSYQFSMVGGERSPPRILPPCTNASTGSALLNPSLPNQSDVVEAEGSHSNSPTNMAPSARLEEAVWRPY

| Sequence | RUNX1 binding intensity |
| --- | --- |
| AGCGTTTCCTGCCTGTCTGGGGCTGACAAACCACAA | 2120 |
| ACCTGTAGGCGGAAGTCTGTGGCTTTATTTACACAG | 1730 |
| CAGAAAAGGCAGGAAGTGGTACAAACCACAAAAGGC | 8000 |
| AGCGCCGGAAGTGTGTCTGCGTAAAACTGCGGCTCG | 1520 |
| CCTTGCAGCAACGGATGTGGGTTTTTTTTTTTCTTT | 10500 |
| TGAGGGGCTCGCCGGGAAATGTGGTTTAGCGGCCCT | 2000 |
| TCGGAGACGGCGAAAGGAAACCGCAAGGAGGCCACC | 9290 |
| GCCCGGAAGCGCGACGCTGGAGCTGCGGGGTTACCA | 882 |
| GGGCCCGGGCCAGGAAGTGGTTTTGCAGAGGTGTTT | 1930 |
| GCCAGGGCAGGAAGTTGCTAACCGCCCCAGAGCAGG | 1460 |
| AAAGTTGTATAGTGAGGATGTGGTCAAGAACTCACC | 1180 |
| GCACTCATTTCCTGTCCCCTGTGGTTTAAAGGTTTT | 4770 |
| GCACTGTAGGCAGGATGTGGGCAGGGGAAACTCAGG | 2870 |
| TGATCAGCAAAAGGAAGTGGTTAACATGGCCCAGAA | 1990 |
| GGAGGGGAGCAGGAAGCTGAGGTTTTGTGAGTCAGA | 1070 |
| GCCCAGGGCGGCCGGAAGTTTGCGGGGCGGGGCGGA | 1480 |
| TTAGATGTGCCTACATCCTGACCTCAAAAACCTCTG | 957 |
| GTCTTAGGTCGGAAGTCTGTGGTCCCTGTTCACATG | 953 |
| TCCTCCCACGGGAAGTGCCGTAGGACCGCAGCCCGA | 1020 |
| CGTCTAATTGCAGGAAGTGGTTTGAAATGTTAATCT | 3650 |

| Sequence | RUNX1 binding intensity |
| --- | --- |
| CAGTGTTCCGCGTCCGGGGGTTTGTGGGAGTTGCCT | 1120 |
| CCCTCTCTTCTTCCTCCCCCACCACAAAAGTCACAG | 2280 |
| TATGTGTTTTAGGCAGGATGTGGGTTTTAGTCTTTC | 2200 |
| CTCCGCCAGCCACCGGAACTGCGGCCCAGCAAAAAG | 949 |
| GCGCTTCCTGCCAGCTTGGAGGATAACCGCCTACCG | 1730 |
| CAGATCCGGCGTGGACGAAGCTCGGGAACCACAACA | 1150 |
| GCCCAGGGAAGCACTTCCTGCGGGGCGCGGTGCAGC | 1500 |
| CACCTCAGCTTCCTGTGTAGCTGGGACCACAGGCAT | 1560 |
| CCCAAGCTACGGAAGTTAAACCTCAAACATGAAATC | 1410 |
| CATCAAGTATTTCCTCACGCAAGCAACCGCATCCAT | 1380 |
| ACTACAGGAGGAAACTACAGCCTAAACCACATGCAA | 892 |
| AGGCCTCGCTTCCTCTCCTGACCACACCCTGCAGCT | 1800 |
| CAAGGCACCAACGGATGTGGTATCTGGTGAGGGCTT | 2430 |
| GGTTTCGCTTCCGGGTTAGGCGGCCGCAGAAGCGTA | 1980 |
| GCTGATAAAACAGGATGTGGTAAAGAAGCCGGCCAA | 8590 |
| ATTTCGCTGAAAACAGGAAACCACGAAGCCCAGATG | 1250 |
| GTATCACTTCCTGTTTTCCTCTGTGGCTTACTGCTG | 3210 |
| AGGAGCCGGAAGTCCCGCCCACGCACCCCCCGCAGG | 1770 |
| GGCGGTGACCGGAAGAGCTGAGTCACCGCAGGCGAC | 1600 |
| TTCTTCCCCCTTCCGGTCGCTGAGTGGTTGAGGCCG | 2500 |
